Among the data in PubChem BioAssay (NCI) are growth values, retold here.

The structures appear in SMILES notation. This is part of a sample that, as a whole, favours compounds with a hit. Of some 83,000 tested, about 20% had one in any assay.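 How to read the values: 0–100, growth inhibition (40 = 60% inhibited); 0, no net growth; -100 to 0, cell death (-40 = 40% of starting cells died; -100 = all dead).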 The source made the active and inactive calls. The calls were made as follows: active = growth percent below 10; inactive = the rest.

The first assay has as its system OVCAR-5 ovarian. The assay is described as follows: NCI-60 one-dose screen, 48 h (100 = growth as untreated, 0 = no growth, -100 = all killed). The conditions noted are these: 10 µM unless noted.
For the molecule `Cc1cc(C(=O)Nc2ccc(SC#N)cc2)c(C)o1`, the growth is 115% (inactive).
As for `O=C(NNc1nc2cc(F)c(F)cc2n2cccc12)c1ncccn1`, the growth is 49.6% (inactive).
Regarding `CN1CCN(c2ccc(NC(=O)Nc3ccc4c(ccn4-c4cccc(C(N)=O)n4)c3)cc2C(F)(F)F)CC1`, the growth is 85.3% (inactive).
For `O=C(Nc1ccc(Cl)cc1)Nc1nc2ccc([N+](=O)[O-])cc2s1`, the growth is 18.4% (inactive).
Still for that read-out and setting: with `NC(=O)c1c(NC(=O)c2cccc(OC(F)(F)F)c2)sc2c1CCC(=O)C2` the figure was 62.5% (inactive).
With `O=C(/C=C1\C=CN(CCCCO)c2ccccc21)n1ccc2ccccc21`, the growth is 102% (inactive).
In the case of `O=C1c2c(c3c4cccnc4[nH]c3c3ccc4ccccc4c23)C(=O)N1CCN1CCNCC1`, the growth is 113% (inactive).
Consider `O=C(Nc1ccccc1)Nc1nc2ccc([N+](=O)[O-])cc2s1`, for which the growth is 12.1% (inactive).
As for `Cc1cc(Cl)cc(NS(=O)(=O)c2ccc(-c3cnc(C4CC4)o3)cc2)c1`, the growth is 43.6% (inactive).
`CCOC(=O)C1=C(C)Nc2nc3ccccc3n2C1c1cccc(Br)c1` (centres undefined): the growth is 97.1% (inactive).
`CCOC(=O)c1nn(-c2ccc(C)cc2)c(=O)c2c(N)c(C#N)c(-c3ccc(OC)cc3)cc12`: the growth is 94.3% (inactive).
As to `Cc1ccc(NC(=O)c2cccc(CN3CCN(C)CC3)c2)cc1Oc1ccc(-c2[nH]nc3ncnc(N)c23)cc1`, the growth is 80.8% (inactive).
As for `O=C1c2c(c3c4cc(Br)ccc4[nH]c3c3ccc4ccccc4c23)C(=O)N1CCN1CCCCC1`, the growth is 99.8% (inactive).
Still for that read-out and setting: the same measure for `CC(C)(C)OC(=O)N1CCN(S(=O)(=O)/N=C2\NC(=O)NC2=C(Cl)Cl)CC1`: 101% (inactive).

The subject of the next assay is OVCAR-4 ovarian. The description is as above. The conditions noted are these: 10 µM unless noted.
Regarding `CCN1C(=O)N(CC)C2SC(N/N=C/c3cccs3)=NC21` (centres undefined), the growth is 62.5% (inactive).
`O=C1NC(=O)/C(=C/c2ccc(OCc3cc4ccccc4nc3Cl)cc2)S1`: the growth is 93.5% (inactive).
On the same count and under the same terms, the same measure for `O=C(NNc1nc2cc(F)c(F)cc2n2cccc12)c1ccncn1`: 3.66% (active).
As for `C#C[C@]1(O)CC[C@H]2[C@@H]3CC=C4c5sc(Nc6nc(C)cc(OC)n6)nc5CC[C@]4(C)[C@H]3CC[C@@]21C`, the growth was 88.4% (inactive).
With `CCNC(=O)Oc1ccc(/C(=C(/C)c2ccc(Cl)cc2)c2ccc(OCCN3CCCC3)cc2)cc1`, the growth is 88.6% (inactive).
Take `O=C(NNc1nc2cc(F)c(F)cc2n2cccc12)c1cccnn1`: the growth is 4.78% (active).
`O=C(O)CNS(=O)(=O)c1ccc(Oc2ccc(S(=O)(=O)NCC(=O)O)cc2)cc1`: the growth was 111% (inactive).
Turning to `Cc1cc(NS(=O)(=O)c2ccc(-c3cnc(C4CC4)o3)cc2)ccc1I`, the growth is 59.9% (inactive).
Same read-out and setting: the same measure for `COc1ccc(C(=O)c2c(N)c(C#N)cn2-c2cccc(OC)c2)cc1`: 63.1% (inactive); for `COc1ccc(CCN2C(=O)CSC2=S)cc1OC`: 100% (inactive); for `Cc1ccc(/C=C/CC(=O)Nc2ccc(C(=O)Nc3ccc(F)cc3N)cc2)cn1`: 62.1% (inactive).
As to `O=C(NNc1nc2cc(F)cc(F)c2n2cccc12)c1ccncn1`, the growth was 4.29% (active).
On to `C[C@H]1[C@H](C)CC[C@]2(COC(=O)c3cccnc3)CC[C@]3(C)C(=CC[C@@H]4[C@@]5(C)CCCNC(C)(C)[C@@H]5CC[C@]43C)[C@H]12`, for which the growth is 70.5% (inactive).
As for `Fc1ccccc1/C=C(/C1=NCCN1)n1cnc2ccccc21`, the growth is 90.9% (inactive).
`COc1ccc(CN2C(=O)/C(=C/c3nc(CO)cs3)SC2=S)cc1`: the growth was 107% (inactive).
As for `O=C(Nc1cc(F)cc2cccnc12)c1cnc(N2CCOCC2)cn1`, the growth is 17.9% (inactive).
`CC1OC(O[C@@H]2[C@H](O)C(CO)OC(O[C@H]3COC(O[C@H]4CC[C@]5(C)[C@H]6CC[C@]78OC[C@@]9(CCC(C)(C)C[C@H]97)[C@H](O)C[C@@]8(C)[C@]6(C)CC[C@H]5C4(C)C)[C@@H](OC4OC(CO)[C@@H](O)[C@@H](O)[C@@H]4O)[C@@H]3O)[C@H]2OC2OC[C@@H](O)[C@@H](O)[C@@H]2O)[C@@H](O)[C@@H](O)[C@H]1O` (some centres undefined): the growth was -74.1% (active).
With `C#C[C@]1(O)CC[C@H]2[C@@H]3CC=C4c5sc(Nc6cccc(Cl)n6)nc5CC[C@]4(C)[C@H]3CC[C@@]21C`, the growth was 47.8% (inactive).
On the same count and under the same terms, the same measure for `Cc1ccc(/C=C/CC(=O)Nc2ccc(C(=O)Nc3ccc(F)cc3N)nc2)cn1`: 43.9% (inactive); for `O=C1[C@@H]2Cc3c([nH]c4ccccc34)[C@H](c3c(Cl)cccc3Cl)N2C(=O)CN1C1CCN(Cc2ccccc2)CC1`: -0.678% (active).
